For 92 molecules, inhibition results are on record in PubChem BioAssay AID488965 (Broad Institute, 2010).

The campaign covered roughly 340,000 compounds. About 210 (0.062%) were called active. The list comes from a sample in which actives are over-represented; it also holds similar structures and randomly drawn compounds. Values without a mark were called inactive. Rule as the data show it: active = inhibition above about 30% (passing the limit was not always enough); inconclusive = no clear call, values can overlap the other calls.

What is called inhibition is the change of the read-out against control, counted positive when it falls.

For this assay, the system named is PvdQ acylase [Pseudomonas aeruginosa LESB58]. The experiment in a line: P. aeruginosa PvdQ acylase inhibitors, primary screen, biochemical, fluorescence, plate reader and imaging, single point (AID 488965).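 Also: 0% = vehicle neutral wells and 100% = reference inhibitor wells.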 The following applies: purified PvdQ acylase, at 10 µM, active compounds read high.
As to `CN(Cc1ccccc1F)C(=O)C(Cc1ccccc1)NC(=O)c1ccccc1` (configuration not stated), the inhibition is -5.25%.

`COc1ccc(CCN(C)C(=O)C23CC4CC(CC(Cl)(C4)C2)C3)cc1OC`: the inhibition is 0.828%.

Take `CC[C@]12c3[nH]c4ccc(Cl)cc4c3CCN1C(=O)[C@@H](CC(=O)NCCCOC)C[C@@H]2C(=O)N1CCN(C(=O)c2ccco2)CC1`: the inhibition is -13.8%. `COc1ccc(N2CCN(C(=O)CN3C(=O)COc4ccccc43)CC2)cc1`: the inhibition is -3.63%. Then `Cc1cc(NC(=O)Nc2ccccc2[N+](=O)[O-])no1`, with 62.7% (active). On to `ONC(=Nc1ccccc1)c1ccccc1Cl`, for which the inhibition is -2.68%. Regarding `COCCCNC(=O)/C(C#N)=C/c1c(N2CCCCCC2)nc2ccccn2c1=O`, the inhibition is -15.4%.

As for `CCSc1nc2sc3c(c2c(=O)n1-c1ccc(C)cc1)CCN(C)C3`, the inhibition was -19.4%. In the case of `N#Cc1cc([N+](=O)[O-])ccc1Oc1cccc(/C=N/NC(=O)c2ccc(Cl)cc2)c1`, the inhibition is 65.3% (active). Consider `c1ccc2cc(CCCc3cc4ccccc4cn3)ncc2c1`, for which the inhibition was 21.2%. Turning to `CO/N=C/c1cn(-c2ccc(Cl)cc2)nn1`, the inhibition was 49% (active). Then `COc1ccc(N(CC(=O)NCC2CCCO2)C(=O)CCC(=O)Nc2nccs2)c(OC)c1` (configuration not stated), with 0.881%.

For `Cc1ccc(-c2csc(N3CCN(c4cc5c(cc4Cl)nc(-c4ccncc4)n5CCOCCO)CC3)n2)cc1`, the inhibition is 2.95%. For `COc1ccc(C(O)(C2CCCCC2)C(CN2CCCC2)c2ccccc2)cc1` (configuration not stated), the inhibition was -13.6%. As for `COc1ccc(-c2[nH]ncc2CN(C)Cc2cccnc2)c(F)c1`, the inhibition is -16.1%. `CCn1c2ccccc2c2cc(NC(=O)C/C(C)=N/NC(=O)c3ccccc3N)ccc21`: the inhibition was -14.8%. Turning to `O=C(/C=C/c1ccc(Cl)c([N+](=O)[O-])c1)c1ccc(O)cc1`, the inhibition was 42% (active).

For the molecule `Cc1ccc(CNC(=O)CC(NC(=O)c2ccccc2)c2ccccc2)cc1` (configuration not stated), the inhibition was -6.05%.

With `O=C(c1ccc(-c2ccccc2)cc1)C1CCCN(C(=O)c2cncs2)C1` (configuration not stated), the inhibition is 46.5% (active). Then `COc1ccccc1CN1CCCC(N2CCN(c3ccc(F)cc3)CC2)C1` (configuration not stated), with -5.39%; and `CCC1([N+](=O)[O-])COC(c2ccc(C)cc2)OC1` (configuration not stated), with -3.75%. With `CC(C)=NN1C(=O)c2ccccc2NC1(C)C`, the inhibition was -15.2%. Take `CO[C@@H]1[C@@H](OC(N)=O)[C@@H](O)C(Oc2ccc3c(O)c(NC(=O)c4ccc(O)c(CC=C(C)C)c4)c(=O)oc3c2C)OC1(C)C` (some centres not stated): the inhibition was 3.42%. Regarding `O=C(Nc1ccc(OCC(=O)N2CCOCC2)cc1)c1cc(F)c(F)cc1Cl`, the inhibition was -15.7%. On to `Cn1cc(-c2ccccc2)cc(C#N)c1=O`, for which the inhibition was -0.186%. Regarding `Cc1c(NC(=O)c2c([N+](=O)[O-])cnn2C)c(=O)n(-c2ccccc2)n1C`, the inhibition was -9.74%.

In the case of `CCCCCC1CC(COc2ccccc2)OC1=O` (configuration not stated), the inhibition was 44.8% (active). For `CCc1ccc(NC(=O)N2CCc3ccccc3C2)cc1`, the inhibition was -0.823%. Regarding `Cc1cccc(N2CCN(C(=O)c3cccc(N4C(=O)C5C6C=CC(C6)C5C4=O)c3)CC2)c1C` (configuration not stated), the inhibition was -11.5%. Regarding `CN1CCN(Cc2c(C(=O)N3CCc4ccccc4C3)nc3ccc(Cl)cn23)CC1`, the inhibition is 9.88%. In the case of `COc1ccc(-c2nnc(-c3ccc4ccccc4c3)o2)cc1`, the inhibition was -12.7%.

Take `O=C(CNC(=O)OCc1ccccc1)NC1CCCCNC1=O` (configuration not stated): the inhibition is -2.51%. For the molecule `CCOc1ccc(OCC)c(NC(=O)CCS(=O)(=O)c2ccc(C)cc2)c1`, the inhibition is -14.3%. Regarding `COc1ccc(S(=O)(=O)N(C)C[C@H]2Oc3ccc(NS(=O)(=O)c4cccs4)cc3CC(=O)N([C@H](C)CO)C[C@H]2C)cc1`, the inhibition is 3.49%. Turning to `Cc1cc(C)cc(OCC(=O)NNC(=O)c2cc3ccccc3oc2=O)c1`, the inhibition was -2.78%. `CCCC(=O)N1CCN(c2nnc(-c3ccc(C)cc3)c3ccccc23)CC1`: the inhibition is -23.6%. With `O=C1C=C(c2cccc(Br)c2)C[C@@H](c2ccc(F)cc2)C1`, the inhibition is 63.4% (active).

For `O=C(c1ccccc1)c1ccc2nc(N3CCCCC3)c3nncn3c2c1`, the inhibition is -14.2%. Regarding `CCCCNC(=O)C1(c2ccc(OC)cc2)CCOCC1`, the inhibition was -4.05%. Take `Cc1ccc(NC(=O)CCOc2ccccc2)cc1S(=O)(=O)Nc1ccccc1Cl`: the inhibition is -5.34%. Regarding `C/C(=N\NS(=O)(=O)c1cccc([N+](=O)[O-])c1)c1cc2ccccc2o1`, the inhibition is 12.7%. Consider `CC1(C)Cc2cccc(OCC(=O)N3CCN(c4ccc([N+](=O)[O-])cc4)CC3)c2O1`, for which the inhibition was 3.43%. The result for `CCOc1ccc(/C(O)=C2/C(=O)C(=O)N(Cc3cccnc3)C2c2ccc(N(C)C)cc2)c(C)c1` (configuration not stated) reads -1.75%; that for `c1cc(-n2cnnn2)ccc1NC1=NCCC1`, -15.4%; that for `COc1ccc(NC(=O)C2CCC(CNC(=O)[C@@H]3Cc4ccccc4CN3)CC2)cc1` (some centres not stated), -2.14%.

With `Cc1cccn2c(CN(C)C3CCCc4ccccc43)c(C(=O)N3CCOCC3)nc12` (configuration not stated), the inhibition was -1.38%. On to `Cc1c(NC(=S)NC(=O)CCc2ccccc2)c(=O)n(-c2ccccc2)n1C`, for which the inhibition is -12.9%.

As for `CC(C)CC(COCc1ccc(Cl)cc1)N1CCN(C(=O)c2ccc(C(F)(F)F)cc2)CCC1=O` (configuration not stated), the inhibition is -5.2%. On to `COc1ccc(Cl)cc1C(=O)OCC(=O)NCc1cccs1`, for which the inhibition was -17.2%. For the molecule `NS(=O)(=O)c1ccc(CCNC(=O)CN2C(=O)c3ccccc3S2(=O)=O)cc1`, the inhibition was 0.254%.

Take `OC(CNCC1CCCO1)Cn1c2ccc(Br)cc2c2cc(Br)ccc21` (configuration not stated): the inhibition was -10.5%. Then `O=C(/C=C/c1ccccc1Cl)Nc1ccc(S(=O)(=O)Nc2ncccn2)cc1`, with -4.75%. Regarding `COc1ccc(CCNC(=O)COc2cc(C)cc3oc(=O)c(C)c(C)c23)cc1OC`, the inhibition was -16.2%. As for `CCOC(=O)c1cc2cc3ccccc3cc2oc1=O`, the inhibition is 65.9% (active). Turning to `O=C(CN1CCSCC1)N/N=C/c1ccc(F)cc1F`, the inhibition is -7.29%.

On to `Cc1ccccc1-n1nc(SCC(=O)O)sc1=S`, for which the inhibition was -9.08%. Turning to `C/C(=N\NC(=O)Cc1ccccc1[N+](=O)[O-])c1cccnc1`, the inhibition was -8.6%. `COc1ccc(CNS(=O)(=O)c2ccc(NC(=O)N3CCCCC3)cc2)cc1`: the inhibition is 1.88%.

Take `O=C(Nc1ccccc1C(=O)N1CCOCC1)c1ccc(CSc2ccccc2)cc1`: the inhibition was -11.3%. As to `O=C(Nn1cnc2ccccc2c1=O)c1ccc([N+](=O)[O-])cc1Cl`, the inhibition was -2.92%. Then `CN(C)c1ccc(/C=C/C(=O)c2ccc(O)cc2)cc1[N+](=O)[O-]`, with -3.3%; and `Cc1ccccc1N1CC(C(=O)Nc2ccc(S(=O)(=O)N3CCCC3)cc2)CC1=O` (configuration not stated), with -17.2%. Turning to `CCOC(=O)N1CCN(Cc2nc3ccc([N+](=O)[O-])cc3c(=O)n2-c2cccc(OC)c2)CC1`, the inhibition is -6.54%. For `O=C(NCc1ccco1)/C(=C/c1cccc([N+](=O)[O-])c1)NC(=O)c1ccco1`, the inhibition is 5.34%. For the molecule `CC1(C)Oc2ccc(C(=O)N3CCOCC3)cc2N(CC(=O)Nc2ccccc2)C1=O`, the inhibition is -16.2%.

`CCOC(=O)C1(Cc2ccc(O)cc2)NC(c2ccccc2F)C2C(=O)N(C)C(=O)C21` (configuration not stated): the inhibition is -8.27%.

`COC(=O)C[n+]1cccc2ccccc21`: the inhibition was -19.7%. In the case of `Cc1cc(NC(=O)c2ccccc2C)no1`, the inhibition is 11.3%.

In the case of `CCN1CCN(c2ccc([N+](=O)[O-])cc2C(=O)c2ccc(Cl)cc2)CC1`, the inhibition was -6.71%. Consider `Cn1nccc1C(=O)N1CCCC(C(=O)c2ccc(Oc3ccccc3)cc2)C1` (configuration not stated), for which the inhibition is -15.6%. Then `CCn1nnnc1SCC(=O)Nc1ccc(N(C)C)cc1`, with -8.46%; and `CCOC(=O)C1CCN(C(=O)COc2cccc3ccccc23)CC1`, with -22%; and `Cc1ccc(CN2CC(C(=O)N3CCN(S(=O)(=O)c4ccccc4)CC3)CC2=O)cc1` (configuration not stated), with -11.4%. Regarding `CN1C(C(=O)NCc2ccco2)CC2Cn3c(nc4ccccc43)C21` (configuration not stated), the inhibition was -1.69%. Take `O=C(O)CCC(=O)Nc1ccc(OCC2CCCO2)cc1` (configuration not stated): the inhibition was -5.22%. As to `O=C(NCc1cccnc1)c1cnc2ccccc2n1`, the inhibition is -7.28%. On to `O=C(Nc1ccc(F)cc1)c1cccnc1N1CCOCC1`, for which the inhibition is -0.858%. Consider `COc1ccc(S(=O)(=O)N2C[C@H]3CON(C)[C@H]3C[C@H]2c2cccc(Br)c2)cc1`, for which the inhibition is 4.46%. The result for `Cc1cc(Nc2ccc(Br)cc2F)n2ncnc2n1` reads -0.336%. For the molecule `CCOC(=O)C(NC(=O)CC(C)C)(Nc1sc2c(c1C(N)=O)CCCC2)C(F)(F)F` (configuration not stated), the inhibition was -4.91%. For `Cc1ccc(N2CC(C(=O)Nc3cc(Cl)ccc3-n3cncn3)CC2=O)cc1` (configuration not stated), the inhibition is -12.4%. As to `CC(=O)Nc1ccc(C(=O)OCC(=O)Nc2ccc([N+](=O)[O-])cc2C(F)(F)F)cc1`, the inhibition is -15.1%.

As to `CCCCN1CC(COc2ccccc2)Oc2cccc(F)c2S1(=O)=O` (configuration not stated), the inhibition was -16%.

In the case of `COc1cc(CNC2CCCCC2)c(Br)cc1OC1CCCC1`, the inhibition is -10.3%. Consider `CCC(C)(C)NC(=O)c1cc([N+](=O)[O-])ccc1N1CCCCC1`, for which the inhibition was 38.9% (active). `COc1ccc(OC)c(NC(=O)COC(=O)Cc2ccsc2)c1`: the inhibition is 7.79%. The result for `O=S(=O)(O)c1cc2onnc2c2ccccc12` reads -19.4%; that for `CC(C)(COC(=O)Nc1ccccc1)COC(=O)Nc1ccccc1`, 3.19%. Then `Cc1cc(C)cc(NC(=O)C(c2ccccc2)N2CCN(CC(=O)N3CCCC3)CC2)c1` (configuration not stated), with -12.8%; and `COc1cc(OC)cc(-c2cc3ccc(F)cc3cn2)c1`, with 8.09%. For the molecule `COc1ccc(S(=O)(=O)NCC2CCCN(C(=O)c3occc3C)C2)cc1` (configuration not stated), the inhibition is -11.7%. Regarding `CCc1ccc(NC(=O)CN2CCC(C(=O)c3ccc(OC)cc3)CC2)cc1`, the inhibition is -11.8%.
